PubChem BioAssay (NCI)
About 79,000 compounds went through this panel and 15% of them were active in at least one assay; those are over-represented in the sample as a whole. A number with no mark means an inactive call. The source made the active and inactive calls. Cut-off read from the data, not from the text of the source: active = growth inhibition above about 70%; inactive = the rest.

Columns and labels:
[1] = NCI Yeast Anticancer Drug Screen. Data for the rad50 strain (AID 155);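 note: 0% = growth of vehicle-only cultures of the same strain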; settings: S. cerevisiae rad50 strain growth inhibition, stronger effect = higher value
Outline: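 Genetically altered yeast (DNA repair pathway); compound treatment; growth inhibition vs vehicle ctrl.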

[2] = NCI Yeast Anticancer Drug Screen. Data for the mec2-1 strain (AID 157); settings: S. cerevisiae mec2-1 strain, stronger effect = higher value
Outline: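 Test agents were screened against the mec2-1 yeast strain, with defined DNA repair or cell cycle alteration. Growth was scored as inhibition against vehicle-only controls.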

[3] = NCI Yeast Anticancer Drug Screen. Data for the sgs1 mgt1 strain (AID 161);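 note: 0% = growth of cultures given vehicle only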; settings: S. cerevisiae sgs1 mgt1 strain, stronger effect = higher value
Outline: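 Genetically altered yeast, compound exposure, growth inhibition relative to vehicle.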

[4] = NCI Yeast Anticancer Drug Screen. Data for the cln2 rad14 strain (AID 165);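 note: 0% = growth equal to vehicle treated cultures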; settings: S. cerevisiae cln2 rad14 strain, stronger effect = higher value
Outline: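 Growth of compound-exposed yeast (cln2 rad14 genotype) measured and expressed as inhibition relative to vehicle.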

[5] = NCI Yeast Anticancer Drug Screen. Data for the bub3 strain (AID 167); settings: S. cerevisiae bub3 mutant strain, stronger effect = higher value
Outline: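 Yeast carrying a defined mutation is treated with each compound, and growth is compared with that of vehicle-exposed cells to give inhibition.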

[6] = NCI Yeast Anticancer Drug Screen. Data for the mlh1 rad18 strain (AID 175); settings: S. cerevisiae mlh1 rad18 strain growth inhibition, stronger effect = higher value
Outline: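 In this whole-cell yeast screen, a strain with altered DNA damage repair is challenged with compound, and its growth is measured against matched vehicle-treated controls.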

[7] = at 5.0 µM (retest, dose inferred, filed as 0.5)
[8] = at 50.0 µM (retest, dose inferred, filed as 5.0)

| Structure (SMILES) | growth inhibition [1, 7] [%] | growth inhibition [1, 8] | growth inhibition ([1]; at 50.0 µM) | growth inhibition [2, 7] [%] | growth inhibition [2, 8] | growth inhibition ([2]; at 50.0 µM) | growth inhibition [3, 7] [%] | growth inhibition [3, 8] | growth inhibition ([3]; at 50.0 µM) | growth inhibition [4, 7] [%] | growth inhibition [4, 8] | growth inhibition ([4]; at 50.0 µM) | growth inhibition [5, 7] [%] | growth inhibition [5, 8] | growth inhibition ([5]; at 50.0 µM) | growth inhibition [6, 7] [%] | growth inhibition [6, 8] | growth inhibition ([6]; at 50.0 µM) |
| --- | --- | --- | --- | --- | --- | --- | --- | --- | --- | --- | --- | --- | --- | --- | --- | --- | --- | --- |
| CCOC(=O)CC(=O)/C=C/c1ccncc1 | 1 | 5% | -19.2% | -2 | 0% | -8.45% | -10 | -6% | -5.25% | 3 | 1% | 68.7% | 5 | 4% | -9.3% | 1 | 3% | 0.7% |
| COc1ccc(/C=C2\CCCc3ccccc3C2=O)cc1 | -3 | 33% | 60.2% | 2 | 86% (active) | 53.3% | 9 | 86% (active) | 77.7% (active) | -12 | -3% | 20% | 64 | 90% (active) | 80.4% (active) | 5 | 81% (active) | 62.2% |
| CC(=O)NC(C)(C)C1CCC(C)=C(c2ccccc2)C1 (configuration not stated) | -10 | 2% | 32.8% | -9 | -5% | -17.6% | 5 | 8% | 67.2% | 19 | 44% | 18.6% | 17 | 29% | 27.6% | -3 | 29% | -21.2% |
| CN(N(P(c1ccccc1)c1ccccc1)P(c1ccccc1)c1ccccc1)P(c1ccccc1)c1ccccc1 | -1 | 2% | 88.7% (active) | -5 | 9% | 81.9% (active) | -15 | 2% | 88.2% (active) | 2 | 0% | 64.2% | 1 | -4% | 76.5% (active) | -14 | -17% | 93.2% (active) |
| c1ccc2c(c1)C[N+]1(CCCCCCC1)C2 | 19 | 51% | 74.2% (active) | 6 | 64% | 72.7% (active) | -2 | 77% (active) | 69.9% | -14 | 25% | 53.6% | -3 | 36% | 58.9% | 6 | 88% (active) | 65.8% |
| CC1C(O)Oc2cc3c(cc2C1c1ccccc1O)OCO3 (configuration not stated) | -10 | 77% (active) | 61.8% | -41 | 84% (active) | 32.1% | -33 | 40% | 56.5% | 20 | 87% (active) | 69.7% | 25 | 84% (active) | 38.6% | -13 | 90% (active) | 54.5% |
| C=C1C(=O)O[C@@H]2C[C@@]3(C)CCC[C@H](C)C3=C[C@H]12 | 11 | 91% (active) | 50.5% | 23 | 98% (active) | 67.2% | 24 | 98% (active) | 81.7% (active) | 6 | 64% | 41.5% | 4 | 95% (active) | 81.3% (active) | 14 | 96% (active) | 68.5% |
| O=C(c1ccccc1)C1Cc2ccccc2C1=O (configuration not stated) | 2 | 39% | 78.5% (active) | -16 | 2% | 50.1% | 0 | 5% | 86.5% (active) | 3 | 1% | 19.8% | 35 | 13% | 4.4% | 2 | 11% | 84.2% (active) |
| O=C1C=CC(=O)N1CCCCCCN1C(=O)C=CC1=O | 19 | 99% (active) | 99% (active) | 29 | 100% (active) | 99.3% (active) | 32 | 99% (active) | 98.8% (active) | 16 | 99% (active) | 99.5% (active) | 20 | 97% (active) | 99.5% (active) | 38 | 99% (active) | 99.2% (active) |
